Results from PubChem BioAssay AID2158 (National Center for Advancing Translational Sciences (NCATS), 2009).
Inconclusive results are not listed. Values without a mark were called inactive. Calls of active or inactive are those of the source. The call rests on the fitted dose curve; in most records, active means well fitted inhibition curve with a large enough effect; inconclusive means small, poorly fitted or top-dose-only effect; inactive means no such curve, though single readings can be large or run the other way.
Further: nearly all actives have a fitted effect of over 40% in size.
Potency means the concentration at half of the fitted maximal effect.
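Wherever activity change, negative = inhibition is given: plate controls were uninhibited enzyme control for no effect and buffer wells lacking enzyme for full effect.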

These molecules were tested against Cruzipain (Trypanosoma cruzi) (UniProt P25779) (assay: Confirmation qHTS Assay for Inhibitors of Cruzain). Details: purified cruzain, Z-FR-AMC fluorescence, 0.01% Triton.
Cruzipain (Trypanosoma cruzi), sequence (P25779 123-467 limits assumed): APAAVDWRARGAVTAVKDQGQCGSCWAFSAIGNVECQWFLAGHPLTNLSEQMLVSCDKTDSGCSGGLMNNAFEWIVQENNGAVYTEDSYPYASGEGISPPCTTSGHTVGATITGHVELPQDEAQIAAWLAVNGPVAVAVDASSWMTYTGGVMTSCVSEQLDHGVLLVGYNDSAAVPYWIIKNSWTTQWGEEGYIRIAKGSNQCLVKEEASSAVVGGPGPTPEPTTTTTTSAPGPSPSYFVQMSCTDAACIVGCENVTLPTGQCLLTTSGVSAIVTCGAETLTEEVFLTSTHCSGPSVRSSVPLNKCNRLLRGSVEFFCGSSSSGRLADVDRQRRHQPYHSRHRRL
Method in brief: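 Purified cruzain, 1.5 nM, pre-incubated 15 min at room temperature with compound in 100 mM sodium acetate pH 5.5, 5 mM DTT, 0.01% Triton X-100. Then 2 uM Z-FR-AMC added; AMC fluorescence (ex 360/em 450 nm) increase over 60 s gave reaction progress.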
Work on N=c1c(C(=O)NCc2ccc(F)cc2)cc2c(=O)n3ccccc3nc2n1CC1CCCO1 (stereo not drawn) yielded an activity change, negative = inhibition of -76.7%. Work on CCOc1cccc(-c2nn3c(-c4cc(C)[nH]n4)nnc3s2)c1 yielded an activity change, negative = inhibition of -3.99%. In the case of C/C(CC(=O)Nc1ccc(Cl)c(Cl)c1)=N\NC(N)=S, the Potency is reported as 1120 nM (active). In the case of COCC(C)NC(=O)Cn1c(SCc2ccccc2)nc2ccccc21 (stereo not drawn), the activity change, negative = inhibition is reported as -6.96%. In the case of CCc1ccc(-c2nc3c(=O)n(C)c(=O)nc-3n(CC)n2)cc1, the Potency is reported as 2510 nM (active). With CC(C)N(CCC(=O)c1ccc2ccccc2c1)Cc1ccccc1 the Potency was 31600 nM (active). COc1cccc(CNC(=O)c2ccc3c(c2)N(Cc2ccc(F)cc2Cl)C(=O)c2ccccc2S3)c1 showed an activity change, negative = inhibition of 2.24%. For O=C(CNC(=O)C1CCCCC1)OCC(=O)c1ccc(Br)cc1, the Potency was 2240 nM (active). With CCN(c1ccccc1)c1nc(N)nc(C#N)n1 the Potency was 14100 nM (active). With CC(C)Nc1nc(C#N)nc(NC(C)C)n1 the Potency was 28200 nM (active). Cc1ccc(CN(Cc2cc3cc(C)ccc3[nH]c2=O)Cc2nnnn2Cc2ccccc2)cc1 was tested, and the activity change, negative = inhibition was -18.6%. In the case of N#Cc1nc(Nc2cccc(Br)c2)nc(NC2CCCC2)n1, the Potency is reported as 100 nM (active). For N#Cc1nc(Nc2cccc(Cl)c2)nc(NC2CCCC2)n1, the Potency was 79.4 nM (active). CCN(CC)c1nc(C#N)nc(OC)n1 was tested, and the Potency was 7080 nM (active). Molecule C=Cc1nc(Nc2cc(F)cc(F)c2)nc(NC2CCCC2)n1 has an activity change, negative = inhibition of -5.68%. With CC(C)(C)Nc1nc(C#N)nc(Nc2ccccc2)n1 the Potency was 2240 nM (active). CC1CCCN(c2ccc(C(=O)OCC(=O)N3c4ccccc4Sc4ccccc43)cc2[N+](=O)[O-])C1 (stereo not drawn) was tested, and the activity change, negative = inhibition was -7.68%. CC(C)(C)OC(=O)CC(=O)NNC(=O)c1cc2ccccc2[nH]1 was tested, and the activity change, negative = inhibition was -2.89%. With O=C(COC(=O)CNC(=O)c1ccccc1)Nc1cc(C(F)(F)F)ccc1Cl the Potency was 11200 nM (active). With Cc1ccc(C(=O)Oc2oc(-c3ccco3)nc2C=Nc2ccc(Cl)cc2)cc1 the Potency was 11200 nM (active). Work on COc1ccc(-c2nc(C#N)c(NCCCN3CCOCC3)o2)cc1 yielded an activity change, negative = inhibition of -29.3%. In the case of Cc1ccc(Nc2nc(C#N)nc(NC3CCCC3)n2)cc1, the Potency is reported as 447 nM (active). Molecule CCOc1ccc(-c2cc3nc(C4CCN(C(=O)OC(C)(C)C)CC4)c(C(=O)O)cn3n2)cc1 has an activity change, negative = inhibition of -33%. CC(C)(C)OC(=O)NCC(=O)NNC(=O)C(C(=O)OCc1ccccc1)c1ccccc1 (stereo not drawn) was tested, and the activity change, negative = inhibition was -3.79%. In the case of Cc1ccc(NC(=O)c2ccc(-n3nncc3-c3ccccc3)cc2)cc1, the activity change, negative = inhibition is reported as 2.57%. In the case of N#Cc1nc(N2CCCCC2)nc(N2CCCCC2)n1, the Potency is reported as 8910 nM (active). Molecule CCCCNC(=O)Cn1c(SCc2cccc(C)c2)nc2ccncc21 has an activity change, negative = inhibition of -22.6%. Work on O=C(Nc1cc(C(F)(F)F)ccc1Cl)[C@H](O)CCc1ccccc1 yielded an activity change, negative = inhibition of -26.3%. Molecule CCOC(=O)[C@H](CCc1ccccc1)N[C@@H](C)C(=O)N1[C@H](C(=O)O)C[C@H]2CCCC[C@@H]21 has an activity change, negative = inhibition of 0.349%. For COc1ccc(-c2nc3c(=O)n(C)c(=O)nc-3n(C)n2)cc1, the Potency was 1260 nM (active). O=c1oc2ccccc2cc1-c1csc(Cc2nc(-c3ccc(Br)cc3)cs2)n1 showed an activity change, negative = inhibition of 1.72%. With CC(C)COC(=O)c1nnsc1NC(=O)Nc1ccccc1 the activity change, negative = inhibition was -3.71%. O=C(Nc1nc(-c2ccc(S(=O)(=O)N3CCCCCC3)cc2)cs1)c1cccs1 gave an activity change, negative = inhibition of -3.12%. With N#Cc1nc(Nc2cc(F)cc(Cl)c2)nc(NC2CCCC2)n1 the Potency was 141 nM (active). With COc1ccc(-c2cc(C#N)nc(N3CCN(C)CC3)n2)cc1 the activity change, negative = inhibition was -11.8%. For O=C(COC(=O)CCSc1ccccc1Cl)Nc1ccc(F)cc1F, the Potency was 14100 nM (active). With Cc1ccccc1OCC(=O)NCC(=O)OCC(=O)c1ccc(-c2ccccc2)cc1 the activity change, negative = inhibition was -15.9%. O=C(COC(=O)CNC(=O)C1CCCCC1)Nc1cc(C(F)(F)F)ccc1Cl was tested, and the Potency was 2820 nM (active).
